# Measured values published in the supplement of paper PMC6555819.
# Assays:
# Experiment in all cases: PBM binding z-score (relative to random genomic background probes); higher = stronger binding; sequences stand for … in GC…GCGATTGACAGCGTAGAATGAAGG
# [1] = test system: FXR:RXRa (NR concentration 270 nM, RXRa partner concentration 90 nM)
# Method in brief: (§1)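 Custom Agilent 4×180K protein-binding microarrays carried double-stranded probes. Their 34-nt variable regions held direct-repeat seeds, single-nucleotide variants, half-site ablations and random human genomic background sequences. Arrays were incubated 1 h with ligand-free nuclear receptor dimers in PBS pH 7.4, 2% milk, 0.02% Triton X-100, 1 mM DTT, 0.2 mg/mL BSA and 0.4 mg/ml salmon testes DNA. Antibodies against each partner (one per run) detected binding, and scanned fluorescence was regression-normalized. Binding z-scores use random background probes as reference.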
# [2] = test system: LXRa:RXRa (NR concentration 270 nM, RXRa partner concentration 90 nM)
# Method in brief: as §1
# [3] = test system: LXRa homodimer (NR concentration 270 nM)
# Method in brief: as §1
# [4] = test system: LXRb:RXRa (NR concentration 270 nM, RXRa partner concentration 90 nM)
# Method in brief: as §1
# [5] = test system: LXRb homodimer (NR concentration 270 nM)
# Method in brief: as §1
# [6] = test system: PPARa:RXRa (NR concentration 270 nM, RXRa partner concentration 90 nM)
# Method in brief: as §1
# [7] = test system: PPARg:RXRa (NR concentration 180 nM, RXRa partner concentration 90 nM)
# Method in brief: as §1
# [8] = test system: PPARg:RXRa 270nM:90nM, anti-RXR (NR concentration 270 nM, RXRa partner concentration 90 nM)
# Method in brief: as §1
# [9] = test system: PPARg:RXRa 30nM:10nM, anti-RXR (NR concentration 30 nM, RXRa partner concentration 10 nM)
# Method in brief: as §1
# [10] = test system: PPARg:RXRa 90nM:30nM, anti-RXR (NR concentration 90 nM, RXRa partner concentration 30 nM)
# Method in brief: as §1
# [11] = test system: PPARg:RXRa DBDmut IVT, anti-RXR (DBD mutation: RXRa K156A/R161A, NR concentration 270 nM, RXRa partner concentration 90 nM)
# Method in brief: as §1
# [12] = test system: PPARg:RXRa IVT, anti-PPARg (NR concentration 270 nM, RXRa partner concentration 90 nM)
# Method in brief: as §1
# [13] = test system: PPARg DBDmut:RXRa IVT, anti-PPARg (DBD mutation: PPARg1 K132A/R137A, NR concentration 270 nM, RXRa partner concentration 90 nM)
# Method in brief: as §1
# [14] = test system: PPARg DBDmut IVT, anti-PPARg (DBD mutation: PPARg1 K132A/R137A, NR concentration 270 nM)
# Method in brief: as §1
# [15] = test system: PPARg homodimer (NR concentration 180 nM)
# Method in brief: as §1
# [16] = test system: PXR:RXRa (NR concentration 270 nM, RXRa partner concentration 90 nM)
# Method in brief: as §1
# [17] = test system: PXR homodimer (NR concentration 270 nM)
# Method in brief: as §1
# [18] = test system: RARa:RXR (NR concentration 270 nM, RXRa partner concentration 90 nM)
# Method in brief: as §1
# [19] = test system: RARa homodimer (NR concentration 270 nM)
# Method in brief: as §1
# [20] = test system: RARb:RXRa (NR concentration 270 nM, RXRa partner concentration 90 nM)
# Method in brief: as §1
Sequence,PBM binding z-score [1],PBM binding z-score [2],PBM binding z-score [3],PBM binding z-score [4],PBM binding z-score [5],PBM binding z-score [6],PBM binding z-score [7],PBM binding z-score [8],PBM binding z-score [9],PBM binding z-score [10],PBM binding z-score [11],PBM binding z-score [12],PBM binding z-score [13],PBM binding z-score [14],PBM binding z-score [15],PBM binding z-score [16],PBM binding z-score [17],PBM binding z-score [18],PBM binding z-score [19],PBM binding z-score [20]
CCGACTGGGTCAAGGTTACCATAACGCACAGCCA,3.19,2.1,0.079,2.21,-0.717,4.15,6.25,5.71,3.15,5.32,5.21,5.93,0.445,-0.0986,1.69,2.17,0.366,2.76,0.448,3.62
TCATATACGTAAAGGTGAAAGTCGAACGATATGA,0.717,1.21,-0.0647,1.44,0.339,2.63,1.64,2.52,3.86,3.15,1.6,1.61,1.06,2,0.594,1.1,-0.24,1.55,0.587,2.04
CCTAGCAGGCCAGGGACACTCAAGCATTTCGCTT,-0.315,-0.301,-0.372,-0.68,-0.928,-0.453,0.0348,-0.505,-0.943,-0.701,0.0615,-0.258,-0.983,-1.15,-0.379,-0.644,-0.46,-0.225,-0.182,0.347
GGAATGAGGGCAAAGTTGATAGCATCTGTCGACG,1.58,1.26,-0.314,1.11,-0.0126,4.51,7.74,7.45,6.47,8.36,5.52,4.71,1.48,0.0505,0.811,1.43,0.53,1.95,0.171,2.36
ACTAGCAGGCCAAGTTTGTGTCACTCAAACAAAG,-0.566,-0.667,-0.358,-0.814,-0.886,-0.219,-0.46,-0.574,-0.538,-0.746,0.66,0.636,-0.284,-0.278,-0.972,-0.323,-0.685,-0.217,-0.826,0.471
CCTACTGGGCCATGAGGTCATTGATATCAACGTT,3.57,2.77,1.87,3.24,-0.168,4.19,4.59,4.66,2.55,4.53,4.24,5.54,0.512,-0.0861,2.41,4.71,3.85,4.49,0.257,2.91
CGTCCAAGGTCGAGGTCAGTGAAAGAGACTCGAA,4.56,3.15,0.186,2.74,-0.695,4.31,2.53,3.25,0.231,1.81,1.1,2.35,-1.04,-1.22,1.43,3.59,0.491,3.61,-0.0434,4.39
TCTTGTAGATCAATCAGGTTAAGAAAGCCTGAGT,0.77,0.362,0.00408,0.532,0.279,0.703,-0.495,1.31,2.82,2.3,1.98,0.808,1.29,0.885,-0.302,0.413,-0.0985,0.669,-0.252,0.281
TCTATTATTTGAAGGGCAACCGACGAGTCCGTTT,1.12,1.55,1.32,1.35,0.721,1.29,0.336,2.22,4.08,3.41,2.78,0.734,0.771,1.44,2.12,1.23,1.48,0.961,3.23,1.56
CTCGAAAAGTCGGTTGAGGTGAGTATACGGATAA,0.673,0.0454,-0.319,-4.02e-05,-0.053,0.458,-0.07,-0.172,0.085,-0.0769,-0.249,0.59,-0.0972,-0.5,0.0605,-0.0703,-0.0272,1.45,0.0114,0.371
CCAGACAGGTGAGAAGGAAACTCAGCCTCGATTA,0.0152,-0.159,0.111,-0.146,-0.36,0.0665,0.519,0.482,-0.0162,0.249,1.07,0.281,0.656,-0.614,0.615,-0.158,0.143,0.0468,0.447,0.0743
TCTAGTTGGTCAAAGGTCGCACACTCGAAATGCG,2.96,2.82,0.642,2.92,0.553,5.33,10.3,9.2,10.5,10.8,3.09,5.25,1.76,1.51,4.25,3.78,0.71,5.01,1.36,3.29
ATATGTAGGTTAGCTGGGGTGATTCAGACTAGGC,2.08,0.979,0.289,1.32,0.553,2.85,3.26,2.89,0.853,1.94,6.78,5.76,1.88,1.63,1,1.55,0.409,1.31,1.29,1.07
AGAATGAGGTTAAGATCTGGGAAACAGAATACAT,1.95,1.82,-0.135,1.51,-0.0689,3.64,2.13,2.39,0.969,1.84,2.76,3,1.23,0.832,0.543,1.03,0.115,1.69,0.301,1.9
TAATATAGGTAAATGCTAGGTGAAAGTCCGATCT,0.659,0.683,0.391,0.477,0.54,2.09,2.64,2.55,1.74,1.99,5.57,5.11,2.14,2.14,1.2,0.298,0.623,0.771,1.52,0.389
GCTGCTAGGTCAAGTTGGTCAGCTAACGGGTACG,4.8,3.29,0.651,2.31,0.442,3.64,2.48,2.94,0.55,2.09,4.62,4.19,-0.715,-0.257,1.75,1.68,-0.361,2.19,0.462,4.38
GCTAGCAGGCCATTTGGGGCACTCAATGACGGGC,-0.254,-0.719,-0.424,-0.753,-0.89,-0.000395,0.377,-0.278,-0.304,-0.0904,1.12,0.8,-0.58,-1.74,-0.698,-0.594,-0.802,-0.159,-1.06,0.199
AGAACGAGGGCACGCTGAATTGATAGCAGAGTAG,0.635,0.375,-0.408,0.0938,-0.694,1.92,2.24,2.02,0.73,1.04,4.42,4.08,0.656,0.0574,-0.00941,0.266,-0.373,0.746,-0.442,2.5
AGTCAAAGTTTACTAGGTAACGTAAGATTCAGCT,-0.0676,0.666,0.138,0.287,0.0239,2.28,3.46,3.72,1.13,2.53,3.45,4.76,0.895,0.737,0.729,0.455,0.255,0.426,0.29,1.81
ACTAGCAGGCCAGGGGTCACTCAAGATTAGTCCG,4.12,3.93,0.488,4.47,0.258,5.04,6.84,6.37,4.58,6.76,0.771,3.24,0.053,0.0858,2.99,5.13,0.401,5.58,1.68,3.85
ATCTCTAGGTAAAGTTCTGTGAAAGATCGATAGA,0.326,0.57,0.294,0.0682,0.741,0.12,0.24,0.886,0.571,0.677,2.44,1.61,1.11,1.68,1.26,0.0126,0.619,0.484,0.939,0.419
TCTCGGAGGATACGAAAGGTCAGAGCTCGACATC,2.69,4.17,2.95,3.22,-0.148,3.68,1.75,3.37,2.63,3.04,1.32,1.03,-1.04,-0.436,2.71,3.67,0.308,4.51,0.99,3.69
TCGAGTATGTTAGGGGCATTCAGAATGGCGTCGA,0.201,0.198,-0.264,0.596,-0.345,0.669,0.0373,0.882,0.884,1.02,0.969,-0.000912,-0.506,-1.16,-0.24,0.712,0.579,0.48,0.135,0.606
TCTTGTAGATCAAAGGTTAAAAAAGCCGAAGCCT,1.88,2.35,0.549,2.44,0.41,4.79,8.35,8.18,7.69,9.24,2.16,3.58,0.744,0.625,1.22,2.17,0.0944,3.21,0.327,1.69
AGACAAAGTTCATCTAGGTAACGTAAGATATGCT,6.83,6.21,5.23,3.92,1.56,4.91,4.69,4.99,1.93,3.69,1.22,3.2,1.33,1.93,3.1,5.34,6.29,4.17,1.38,4.98
ACAGACAGGTGAGTGAAGGTTACTCAGCTGGACG,0.506,0.708,-0.297,-0.125,-0.739,0.764,0.848,0.505,-0.0853,0.0538,0.352,1.16,0.332,0.037,0.138,0.646,-0.03,0.952,0.201,1.15
